Potency, activity change, negative = inhibition and activity, negative = inhibition data for 16 compounds are collected here from PubChem BioAssay (NCATS).

A number with no mark means an inactive call. Records with an inconclusive call do not appear. Active and inactive are the calls of the source. Unless noted, the call rests on the fitted dose curve; in most records, active means well fitted curve in either direction with a large enough effect (not every such curve was filed as active); inconclusive means small, poorly fitted or top-dose-only effect, or another doubt; inactive means flat fitted curve, though single readings scatter. A value given as a limit tells only on which side of the number the result lay.

For assay [1], the target named is Lysosomal acid glucosylceramidase (Homo sapiens) (UniProt P04062). As to the kind of experiment: Glucocerebrosidase-p2 (AID 348; in the data active means potency below about 10 µM; further: potency means the concentration at half of the fitted maximal effect). The settings on record: purified GBA, blue fluorogenic substrate, 40 min. Summed up:
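Normal human glucocerebrosidase (0.2 nM) with blue fluorogenic substrate (80 uM final) in citrate/phosphate pH 5.9 with 10mM sodium taurocholate, 0.01% tween-20; 40 min RT, NaOH/glycine stop; fluorescence Ex 365/Em 440; AC50 from a titration from 0.6 nM upwards.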

Assay [2] in a line: AP1 Signaling Pathway (AID 357).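 Further: ME-180 reporter cells stimulated with EGF at its EC50 level; on the % scale 0 is the no-effect control and ±100 the full control effect.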 The note with it: ME-180 AP-1-bla reporter, EGF-induced, beta-lactamase ratio, 5 h; at 7.69 µM (top of the series) unless noted. An outline of the steps:
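Titration-series screen for positive or negative modulators of EC50 EGF-induced signaling in ME-180 cells carrying an AP-1-driven beta-lactamase reporter. After 5 hours at 37 degrees Celsius, CCF4 460nm/530nm emission ratio gave %Activity; AC50 values derived.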

In assay [3] the target is Cytochrome P450 1A2 (Homo sapiens) (UniProt P05177). As to the kind of experiment: p450-cyp1a2 (AID 410; calls by dose curve; further: potency means the concentration at half of the fitted maximal effect;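 on activity change, negative = inhibition: -100% = full effect of reference inhibitor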). The settings on record: recombinant CYP1A2, luciferin-ME demethylation, luminescence; series mostly up to 11.4 µM. An outline of the steps:
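20nM CYP1A2, 100uM Luciferin-ME (=Km), 100mM KPO4; cpd 10 min RT; +NADPH regen, 60 min RT; stop/detect 20 min; luminescence. Normalized to furafylline 57 uM = full inhibition.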

Assay [4] can be described thus: NFAT Signaling Pathway (AID 444).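 Further: carbachol stimulus at about its EC50 of 1 µM final; on the % scale 0 is the no-effect control and ±100 the full control effect.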 The note with it: Jurkat NFAT-bla M1, carbachol, beta-lactamase ratio, 5 h; at 7.69 µM (top of the series) unless noted. An outline of the steps:
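Jurkat cells carrying an NFAT-driven β-lactamase reporter and co-transfected muscarinic M1 receptor were treated with compound plus carbachol (1 uM final, an EC50 level) for 5 h at 37 °C. CCF4 loading followed for 1 h at RT; 460/530 nm ratio gave %activity.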

The nature of assay [5]: Stat Signaling Pathway (AID 446).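 Further: ME-180 cervical cancer cells given 40 pM IL-6 alongside compound; SIE-controlled beta-lactamase reporter measured as 460/530 nm FRET emission ratio; on the % scale 0 is the no-effect control and ±100 the full control effect.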 The note with it: ME-180 (cervical carcinoma) SIE beta-lactamase reporter, IL-6 stimulated, 5 h; at 7.69 µM (top of the series) unless noted. An outline of the steps:
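Compound effects on IL-6-induced STAT reporter activity were measured in ME-180 cells. After overnight culture, cells were co-treated with 40 pM IL-6 for 5 hrs before beta-lactamase substrate loading at room temperature.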

Assay [6] has as its target Glucocorticoid receptor (Homo sapiens) (UniProt P04150). As to the kind of experiment: GR-GFP Redistribution (AID 450;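 active means compounds whose dose series gives a full or clear partial fitted curve of increased nuclear translocation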; further: potency means the concentration at half of the fitted maximal effect). The settings on record: U2OS GR-GFP nuclear translocation, laser cytometry, 2 h.
Assay [7] shares this target. Description: GR-EFC Redistribution (AID 451; calls by dose curve; further: potency means the concentration at half of the fitted maximal effect). The settings on record: CHO-K1 GR-EFC translocation, beta-gal luminescence, 2 h. Summed up:
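CHO-K1 cells stably expressing nuclear-localized β-gal enzyme acceptor and GR fused C-terminally to the enzyme donor fragment; ligand-driven nuclear translocation restores β-gal by complementation. Compounds titrated up to 46 uM final, 2 h at 37 °C; luminescence read.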

In assay [8] the target is Mitogen-activated protein kinase 10 (Mus musculus) (UniProt Q61831). As to the kind of experiment: JNK3 AlphaScreen Assay (AID 530).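 Further: kinase came from lysate of stimulated human HepG2 cells; on the % scale 0 is the no-effect control and ±100 the full control effect.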 The note with it: JNK3 lysate, c-Jun phosphorylation; series mostly up to 11.4 µM. Summed up: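 Biotinylated GST-cJun(1-79) served as substrate for JNK3 in HepG2 lysates stimulated with IL-1beta and TNF-alpha. ATP was 10 uM final, pH 7.6. Ser73 phosphorylation was quantified by AlphaScreen (680 nm excitation).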
Background: In Alpha technology, singlet oxygen from a donor bead excites a nearby acceptor bead.

In assay [9] the target is 3',5'-cyclic-AMP phosphodiesterase 4B (Homo sapiens) (UniProt Q07343). As to the kind of experiment: qHTS Assay for Inhibitors of PDE-IV (AID 607; active means well fitted activation curve with a large enough effect in the main read-out, with a control signal flat, not every such curve was filed as active; further: % of control where 0% means no effect). The settings on record: HEK293 ACTOne CNG channel cells, membrane potential fluorescence; series mostly up to 22.9 µM. Summed up:
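ACTOne HEK293 cells carry a modified cAMP-gated CNG channel and express endogenous PDE4; plated 1000 cells/well, compounds up to 22.9 uM final. Membrane-potential dye fluorescence (ex 535/em 590) was read; parental cells received 10 uM forskolin + 100 uM RO 20-1724.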

Chain of Cytochrome P450 1A2 (Homo sapiens) (P05177 whole entry, looked up): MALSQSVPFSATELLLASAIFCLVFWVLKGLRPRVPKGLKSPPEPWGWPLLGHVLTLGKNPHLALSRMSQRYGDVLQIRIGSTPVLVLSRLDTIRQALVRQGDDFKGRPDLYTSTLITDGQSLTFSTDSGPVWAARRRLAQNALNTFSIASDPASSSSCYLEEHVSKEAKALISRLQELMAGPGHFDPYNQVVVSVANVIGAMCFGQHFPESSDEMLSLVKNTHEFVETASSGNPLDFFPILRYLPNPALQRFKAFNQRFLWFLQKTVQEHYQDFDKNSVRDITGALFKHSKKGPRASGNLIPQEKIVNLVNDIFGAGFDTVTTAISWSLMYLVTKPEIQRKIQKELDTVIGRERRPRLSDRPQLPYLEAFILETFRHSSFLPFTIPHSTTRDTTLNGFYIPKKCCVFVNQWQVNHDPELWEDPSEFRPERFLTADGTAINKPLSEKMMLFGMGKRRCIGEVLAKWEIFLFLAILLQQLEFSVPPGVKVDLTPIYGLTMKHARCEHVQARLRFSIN
Chain of Glucocorticoid receptor (Homo sapiens) (P04150 whole entry, looked up): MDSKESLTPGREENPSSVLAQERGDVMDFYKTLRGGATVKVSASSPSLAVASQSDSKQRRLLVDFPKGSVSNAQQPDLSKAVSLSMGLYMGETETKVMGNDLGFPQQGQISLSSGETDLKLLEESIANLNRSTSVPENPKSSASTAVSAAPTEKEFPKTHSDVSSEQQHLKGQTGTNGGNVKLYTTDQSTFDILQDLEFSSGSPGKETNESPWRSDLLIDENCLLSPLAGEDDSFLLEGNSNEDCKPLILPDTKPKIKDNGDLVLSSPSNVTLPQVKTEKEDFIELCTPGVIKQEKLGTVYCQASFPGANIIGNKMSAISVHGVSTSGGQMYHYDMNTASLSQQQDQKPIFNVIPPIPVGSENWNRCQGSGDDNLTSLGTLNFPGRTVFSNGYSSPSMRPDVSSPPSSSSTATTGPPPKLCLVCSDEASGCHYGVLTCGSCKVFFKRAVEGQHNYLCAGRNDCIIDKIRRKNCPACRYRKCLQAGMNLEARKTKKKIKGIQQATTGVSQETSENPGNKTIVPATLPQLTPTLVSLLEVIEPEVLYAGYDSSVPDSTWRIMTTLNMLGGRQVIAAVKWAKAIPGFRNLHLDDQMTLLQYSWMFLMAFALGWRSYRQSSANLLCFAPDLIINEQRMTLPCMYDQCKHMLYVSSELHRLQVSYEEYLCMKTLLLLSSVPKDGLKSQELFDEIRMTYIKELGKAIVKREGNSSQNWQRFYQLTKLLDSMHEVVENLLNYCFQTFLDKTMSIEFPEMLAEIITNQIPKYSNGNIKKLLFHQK
Chain of Lysosomal acid glucosylceramidase (Homo sapiens) (P04062 whole entry, looked up): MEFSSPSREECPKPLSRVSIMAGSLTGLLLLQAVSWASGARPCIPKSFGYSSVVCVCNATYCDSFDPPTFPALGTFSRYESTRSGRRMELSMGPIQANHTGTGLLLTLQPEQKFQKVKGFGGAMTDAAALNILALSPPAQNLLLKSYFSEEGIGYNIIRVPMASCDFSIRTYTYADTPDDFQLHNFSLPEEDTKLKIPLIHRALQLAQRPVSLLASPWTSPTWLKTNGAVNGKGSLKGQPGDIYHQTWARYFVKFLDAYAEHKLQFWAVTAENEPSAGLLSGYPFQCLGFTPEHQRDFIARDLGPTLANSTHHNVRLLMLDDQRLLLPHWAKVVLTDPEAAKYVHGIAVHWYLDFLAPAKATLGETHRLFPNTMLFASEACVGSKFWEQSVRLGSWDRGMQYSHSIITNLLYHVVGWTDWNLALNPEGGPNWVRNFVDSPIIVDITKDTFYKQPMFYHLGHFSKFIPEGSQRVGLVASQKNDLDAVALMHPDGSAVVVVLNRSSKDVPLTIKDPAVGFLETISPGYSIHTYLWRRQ
Chain of 3',5'-cyclic-AMP phosphodiesterase 4B (Homo sapiens) (Q07343 whole entry, looked up): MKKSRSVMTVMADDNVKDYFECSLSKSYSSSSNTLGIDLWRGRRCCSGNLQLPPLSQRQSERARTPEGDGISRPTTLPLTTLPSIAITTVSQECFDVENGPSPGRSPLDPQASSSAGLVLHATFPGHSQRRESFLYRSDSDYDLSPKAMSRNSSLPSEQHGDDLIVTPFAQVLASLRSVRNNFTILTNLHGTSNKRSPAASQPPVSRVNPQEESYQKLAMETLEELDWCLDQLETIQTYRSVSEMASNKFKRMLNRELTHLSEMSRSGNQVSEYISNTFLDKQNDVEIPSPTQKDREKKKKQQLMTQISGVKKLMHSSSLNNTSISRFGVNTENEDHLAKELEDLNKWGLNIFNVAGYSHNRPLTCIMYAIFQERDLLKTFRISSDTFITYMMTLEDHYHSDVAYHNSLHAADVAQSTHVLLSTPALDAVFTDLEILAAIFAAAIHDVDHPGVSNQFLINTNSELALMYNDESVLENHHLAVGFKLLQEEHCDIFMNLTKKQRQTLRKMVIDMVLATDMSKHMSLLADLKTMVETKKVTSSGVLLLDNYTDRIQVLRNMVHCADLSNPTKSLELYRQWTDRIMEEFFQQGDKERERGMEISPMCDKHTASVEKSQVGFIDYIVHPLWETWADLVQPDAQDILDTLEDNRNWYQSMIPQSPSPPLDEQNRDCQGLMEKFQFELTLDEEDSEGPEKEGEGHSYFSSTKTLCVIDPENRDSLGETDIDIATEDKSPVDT

For the compound `O=C(O)CNC(=O)c1ccccc1O`, the Potency in [1] was over 11.4 µM; in [3], 5.01 µM (active); in assay [6], over 46 µM; in assay [7], over 9.22 µM. Also, the activity change, negative = inhibition in assay [2] is 6.2%; in assay [4], 10.4%. In addition, the activity, negative = inhibition in assay [5] is 6.14%. The Potency result in assay [8] and in assay [9] was “inactive” in each case.

In the case of `Nc1nc2c(C(=O)NCc3cccs3)nnn2c2cccc(Cl)c12`, the Potency was over 11.4 µM in [1], 1 µM (active) in assay [3], over 46 µM in assay [6] and over 9.22 µM in [7]. Moreover, the results for the activity change, negative = inhibition in [2] and in assay [4] were 2.54% and -1.34%, respectively. For the same compound, the activity, negative = inhibition in assay [5] is -2.31%. Also, the Potency entry in assay [8] and in [9] was “inactive” in each case.

Consider `CCON=C1C(C)(C)C(C)(C)C(C)(C)C1(C)C`, for which the values for the Potency in assay [1], in assay [6] and in [7] were over 11.4 µM, over 46 µM and over 9.22 µM, respectively. In addition, the activity change, negative = inhibition is 1.12% in assay [2] and 6.28% in assay [4]. The Potency result in [3], in assay [8] and in [9] was “inactive” each time. In [5], the activity, negative = inhibition was -3.9%.

`O=C(O)CSc1nnc2c3ccccc3c3ccccc3c2n1`: the Potency in assay [1] was over 11.4 µM; in [3], 0.0794 µM (active); in [6], over 46 µM; in [7], over 9.22 µM. The activity change, negative = inhibition in [2] was -9.84%; in assay [4] it was 22.2%. Further, in [5], the activity, negative = inhibition was 10.3%. For the same compound, the Potency entry in assay [8] and in [9] was “inactive” throughout.

As for `CC1=NN(c2ccccc2)C(=O)[C@@H]1N=Nc1ccc(S(N)(=O)=O)cc1`, the Potency in assay [1] is over 11.4 µM; in assay [3], 1.26 µM (active); in assay [6] it was over 46 µM; in [7], over 9.22 µM. The activity change, negative = inhibition was 6.08% in assay [2] and 9.48% in [4]. Moreover, the activity, negative = inhibition in [5] was -4.22%. Moreover, the Potency entry in assay [8] and in [9] was “inactive” in each case.

`C=C(Br)CN(C)CC(=C)Br`: the Potency was over 11.4 µM in assay [1], over 46 µM in assay [6] and over 9.22 µM in [7]. Also, the activity change, negative = inhibition was 0.791% in assay [2] and 0.988% in assay [4]. Further, the Potency result in assay [3], in [8] and in assay [9] was “inactive” in each case. The activity, negative = inhibition in assay [5] is -0.267%.

On to `CC(C)[C@]1(Cl)CC[C@@H]2[C@]3(C)CCC[C@@](C)(C(=O)O)[C@H]3C[C@H](Cl)[C@@]2(Cl)[C@H]1Cl`, for which the Potency is over 11.4 µM in [1], over 46 µM in [6] and over 9.22 µM in assay [7]. Also, the activity change, negative = inhibition in assay [2] is -2.07%; in assay [4] it was 0.923%. For the same compound, the Potency result in assay [3], in [8] and in assay [9] was “inactive” in each case. Besides, the activity, negative = inhibition in assay [5] is 0.27%.

With `Cn1c(=O)c2[nH]c([C@@H]3CC(=O)C[C@H](c4nc5c([nH]4)c(=O)n(C)c(=O)n5C)N3)nc2n(C)c1=O`, the figures for the Potency in [1], in [6] and in assay [7] were over 11.4 µM, over 46 µM and over 9.22 µM, respectively. For the same compound, the activity change, negative = inhibition in assay [2] was 3.07%; in [3] it was -18.2% [at 2.29 µM]; in assay [4], 19%. The activity, negative = inhibition in [5] was 6.09%. Further, the Potency entry in assay [8] and in [9] was “inactive” each time.

Regarding `O=C(O)C12CC3(C(=O)O)CC(C(=O)O)(CC(C(=O)O)(C1)C3=O)C2=O`, the Potency in assay [1] is over 11.4 µM; in assay [6], over 46 µM; in assay [7], over 9.22 µM. Also, the activity change, negative = inhibition in assay [2] was -2.38%; in assay [3], -4.3% [at 2.29 µM]; in assay [4], 6.84%. Moreover, the activity, negative = inhibition in [5] was 4.13%. The Potency entry in assay [8] and in assay [9] was “inactive” throughout.

For the compound `CCOC(=O)c1cnc(N(C)C)nc1SC(=N)N`, the Potency was over 11.4 µM in assay [1], over 46 µM in [6] and over 9.22 µM in [7]. The activity change, negative = inhibition is -8.3% in assay [2], -22.6% [at 2.29 µM] in assay [3] and 11.3% in assay [4]. In assay [5], the activity, negative = inhibition is -0.214%. In addition, the Potency entry in assay [8] and in [9] was “inactive” in each case.

For the compound `O=C1C2C3C=CC(C2C(=O)N1CN1CCOCC1)C1C2C(=O)N(CN4CCOCC4)C(=O)C2C31` (centres undefined), the values for the Potency in assay [1], in assay [6] and in [7] were over 11.4 µM, over 46 µM and over 9.22 µM, respectively. The activity change, negative = inhibition in assay [2] was 1.83%; in [4] it was 6.33%. For the same compound, the Potency result in assay [3], in assay [8] and in assay [9] was “inactive” throughout. For the same compound, in assay [5], the activity, negative = inhibition is 11.2%.

As to `O=C(O)C[C@H](Cc1ccc2c(c1)OCO2)C(=O)O`, the Potency was over 11.4 µM in assay [1], over 46 µM in assay [6] and over 9.22 µM in assay [7]. Moreover, the results for the activity change, negative = inhibition in [2] and in assay [4] were 2.2% and -29.5%, respectively. The Potency result in assay [3], in assay [8] and in assay [9] was “inactive” throughout. For the same compound, in [5], the activity, negative = inhibition is -2.05%.

For the compound `Cc1cc2nc3[nH]c4c(Cl)cc(Cl)cc4c3nc2cc1C`, the Potency in assay [1] is over 11.4 µM; in [3], 0.631 µM (active); in [6], over 46 µM; in assay [7] it was over 9.22 µM. Further, the values for the activity change, negative = inhibition in assay [2] and in assay [4] were -14% and 11.6%, respectively. In addition, in assay [5], the activity, negative = inhibition is -5.45%. The Potency entry in [8] and in assay [9] was “inactive” each time.

For the compound `Cc1cc(Cl)ccc1OCC(=O)Nc1nc(N)nc(N)n1`, the Potency in [1] was over 11.4 µM; in assay [6], over 46 µM; in assay [7], over 9.22 µM. The values for the activity change, negative = inhibition in assay [2], in [3] and in assay [4] were 7.35%, 2.1% [at 2.29 µM] and 1.27%, respectively. For the same compound, the activity, negative = inhibition in assay [5] was -6.25%. Moreover, the Potency result in [8] and in [9] was “inactive” throughout.

Turning to `O=C(O)c1ccc(C(=O)Nc2cccc3ccccc23)c(C(=O)O)c1`, the Potency in assay [1] was over 11.4 µM; in [6] it was over 46 µM; in assay [7] it was over 9.22 µM. Also, the activity change, negative = inhibition in [2] is 4.87%; in assay [3], -6.2% [at 2.29 µM]; in assay [4], 5.96%. Moreover, in [5], the activity, negative = inhibition was 0.708%. The Potency entry in assay [8] and in assay [9] was “inactive” throughout.

Turning to `CCc1ncc(CO)n1Cc1cccc2ccccc12`, the Potency in assay [1] is over 11.4 µM; in assay [6] it was over 46 µM; in [7] it was over 9.22 µM. Besides, the activity change, negative = inhibition in [2] is 11.3%; in assay [4], 6.66%. For the same compound, the Potency result in [3], in [8] and in [9] was “inactive” throughout. Further, the activity, negative = inhibition in [5] is 10.1%.
